Data on 37 compounds can be found in PubChem BioAssay (Tox21).

Structures are written as SMILES. Values without a mark were called inactive. The call rests on the fitted dose curve; in most records, active means well fitted curve in the direction sought with a large enough effect in the repeat runs; inconclusive means weak or mixed curves; inactive means no such curve, though single readings can be large; an effect the other way counts as inactive or inconclusive. Records with an inconclusive call do not appear.
On the % scale 0 is the no-effect control and ±100 the full control effect.

The first test is described as follows: Caspase-3/7 induction in CHO-K1 cells by small molecules, qHTS cell viability counter screen (AID 1346979). Further: nearly all actives have a fitted effect of over 35% in size. The conditions noted are these: CellTiter-Fluor fluorescence, 17 h; series mostly up to 92.4 µM; activity change, negative = cytotoxicity: at the top concentration. Put shortly: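 Seeding: 1,500 CHO-K1 cells/well. Rest: 5hr, 37C. Treatment: compounds in DMSO, 16hr. Read: CellTiter-Fluor, 1hr, fluorescence.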
For orientation: In qHTS, concentration-response curves come from the screen itself.
As for `C=CCCCCCCCCCCCC`, the “activity change, negative = cytotoxicity” value was -0.29%.
On the same count and under the same terms, the result for `C=C(C)C(=O)OCCOP(=O)(O)OCCOC(=O)C(=C)C` reads 9.01%.
On the same count and under the same terms, the result for `CC(C)CC(=O)O` reads -4.51%; that for `CC(C)C[C@H](NC(=O)CNC(=O)[C@H](Cc1ccc(O)cc1)NC(=O)[C@H](CO)NC(=O)[C@H](Cc1c[nH]c2ccccc12)NC(=O)[C@H](Cc1cnc[nH]1)NC(=O)[C@@H]1CCC(=O)N1)C(=O)N[C@@H](CCCN=C(N)N)C(=O)N1CCC[C@H]1C(=O)NCC(N)=O` (stereo in doubt), 4.94% [at 42.5 µM]; that for `O=C(CS(=O)Cc1ccco1)NC/C=C\COc1cc(CN2CCCCC2)ccn1` (centres undefined), 1.32% [at 42.5 µM].
Take `C=COCCOCCOCCOC=C`: the “activity change, negative = cytotoxicity” value was 5.22%.
Same read-out and setting: then `Cc1cccc(OCC(O)CNC(C)(C)C)c1C` (centres undefined), with 8.41% [at 42.5 µM]; and `C=C(C)C(=O)OCCNC(C)(C)C`, with 5.26%.
Still for that read-out and setting: the result for `FC(F)(F)c1ccccc1-n1ccnc1` reads 0.134% [at 42.5 µM]; that for `NCCS`, 3.15% [at 42.5 µM].
As for `COP(=O)(OC)OC(c1ccc(Cl)cc1)P(=O)(OC)OC` (centres undefined), the “activity change, negative = cytotoxicity” value is 10.5% [at 42.5 µM].
Regarding `COc1ccc(-c2cc(=O)c3c(O)cc(O[C@@H]4O[C@H](CO[C@@H]5O[C@@H](C)[C@H](O)[C@@H](O)[C@H]5O)[C@@H](O)[C@H](O)[C@H]4O)cc3o2)cc1O`, the “activity change, negative = cytotoxicity” value was -0.759% [at 42.5 µM].
Take `Cc1nc2n(c(=O)c1CCN1CCC(c3noc4cc(F)ccc34)CC1)CCC[C@H]2O`: the activity change, negative = cytotoxicity is 8.49% [at 19 µM].
On the same count and under the same terms, the result for `C[C@H](N)[C@H](O)c1cccc(O)c1` reads 1.9% [at 42.5 µM]; that for `COc1cc(C(=S)N2CCOCC2)cc(OC)c1OC`, 1.84% [at 42.5 µM]; that for `CC(C)C(=O)OCc1cccc(OC(=O)[C@@H]2N3C(=O)[C@@H](NC(=O)Cc4ccccc4)[C@H]3SC2(C)C)c1`, -4.29% [at 42.5 µM].
Consider `CCN(CC)CC(=O)Nc1c(C)cccc1C`, for which the “activity change, negative = cytotoxicity” value is -1.9% [at 42.5 µM].
Regarding `OCCCCC(O)CO` (centres undefined), the “activity change, negative = cytotoxicity” value is 11.7%.
The same measure, in the same setting: then `CC(S)C(=O)NCC(=O)O` (centres undefined), with 6.12% [at 42.5 µM]; and `Cc1cccc(C)c1OCC(C)N` (centres undefined), with 4.72% [at 42.5 µM].
Still for that read-out and setting: the result for `CC/C=C\CC1=C(C)CCC1=O` reads 1.01%; that for `CC(=O)CCCCn1c(=O)c2c(ncn2C)n(C)c1=O`, 1.2% [at 42.5 µM]; that for `C[C@@H](O)[C@H]1C(=O)N2C(C(=O)O)=C(SCCN=CN)C[C@H]12`, 6.72% [at 42.5 µM].
Turning to `CCN1CCc2nc(N)oc2CC1`, the “activity change, negative = cytotoxicity” value is 6.68% [at 42.5 µM].
On the same count and under the same terms, the result for `C[C@H](CCC(=O)O)[C@H]1CC[C@H]2[C@@H]3C(=O)C[C@@H]4CC(=O)CC[C@]4(C)[C@H]3CC(=O)[C@]12C` reads 0.134% [at 42.5 µM].
For the compound `O=C1c2ccccc2C(=O)C1c1ccccc1`, the “activity change, negative = cytotoxicity” value is 0.19% [at 42.5 µM].
Take `Cc1cc2cc3c(C)cc(=O)oc3c(C)c2o1`: the “activity change, negative = cytotoxicity” value is 3.11% [at 42.5 µM].
On the same count and under the same terms, the result for `CC(=C(CCOC(=O)C(C)C)SSC(CCOC(=O)C(C)C)=C(C)N(C=O)Cc1cnc(C)nc1N)N(C=O)Cc1cnc(C)nc1N` reads -3.81% [at 42.5 µM].
Same read-out and setting: the result for `CC1(CO)CN(c2ccccc2)NC1=O` (centres undefined) reads -0.272%; that for `Nc1ncnc(Nc2ccccc2)n1`, 6.44% [at 42.5 µM].
Take `C=C(C)C(=O)OCCN(CC)CC`: the “activity change, negative = cytotoxicity” value is 4.65%.
On the same count and under the same terms, the result for `COC(=O)[C@@H]1[C@H]2C[C@H]3c4[nH]c5ccccc5c4CCN3C[C@@H]2CC[C@@H]1O` reads -0.676% [at 42.5 µM].
Regarding `C=C(C)C1CCC(C)(O)CC1` (centres undefined), the “activity change, negative = cytotoxicity” value is 6.39%.
`CO[C@@H]1[C@@H](OC(N)=O)[C@@H](O)[C@H](Oc2ccc3c(O)c(NC(=O)c4ccc(O)c(CC=C(C)C)c4)c(=O)oc3c2C)OC1(C)C`: the “activity change, negative = cytotoxicity” value is 1.76% [at 42.5 µM].
Turning to `CCOc1cc(NC(C)=O)ccc1C(=O)OC`, the “activity change, negative = cytotoxicity” value is 6.95% [at 42.5 µM].
Turning to `COCCOCCOCCOCCOCCO`, the “activity change, negative = cytotoxicity” value is 1.76%.
On to `O=C1c2ccccc2C(=O)c2cc(S(=O)(=O)O)ccc21`, for which the “activity change, negative = cytotoxicity” value was 11.2%.

A short description of another test: Caspase-3/7 induction in CHO-K1 cells by small molecules, qHTS assay (AID 1346980). Further: nearly all actives have a fitted effect of over 15% in size. The conditions noted are these: CHO-K1 caspase-3/7 induction, Caspase-Glo luminescence, 17 h; series mostly up to 92.4 µM; caspase-3/7 activation: at the top concentration. Put shortly:
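Wild-type cells were seeded at 1,500 per well and settled 5 hr at 37 C, 5% CO2, then exposed to DMSO-dissolved compounds for 17 hr. Caspase-Glo 3/7 reagent was added, and luminescence was read after 30min at room temperature.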
For the compound `C=CCCCCCCCCCCCC`, the “caspase-3/7 activation” value was -1.12%.
`C=C(C)C(=O)OCCOP(=O)(O)OCCOC(=O)C(=C)C`: the “caspase-3/7 activation” value is -0.442%.
The same measure, in the same setting: then `CC(C)CC(=O)O`, with -0.673%; and `CC(C)C[C@H](NC(=O)CNC(=O)[C@H](Cc1ccc(O)cc1)NC(=O)[C@H](CO)NC(=O)[C@H](Cc1c[nH]c2ccccc12)NC(=O)[C@H](Cc1cnc[nH]1)NC(=O)[C@@H]1CCC(=O)N1)C(=O)N[C@@H](CCCN=C(N)N)C(=O)N1CCC[C@H]1C(=O)NCC(N)=O` (stereo in doubt), with -1.23% [at 42.5 µM].
On the same count and under the same terms, then `O=C(CS(=O)Cc1ccco1)NC/C=C\COc1cc(CN2CCCCC2)ccn1` (centres undefined), with 0.0894% [at 42.5 µM]; and `C=COCCOCCOCCOC=C`, with 1%; and `Cc1cccc(OCC(O)CNC(C)(C)C)c1C` (centres undefined), with 1.56% [at 42.5 µM].
On the same count and under the same terms, the result for `C=C(C)C(=O)OCCNC(C)(C)C` reads -0.776%; that for `FC(F)(F)c1ccccc1-n1ccnc1`, 0.493% [at 42.5 µM]; that for `NCCS`, 0.0721% [at 42.5 µM].
As for `COP(=O)(OC)OC(c1ccc(Cl)cc1)P(=O)(OC)OC` (centres undefined), the “caspase-3/7 activation” value is 3.82% [at 42.5 µM].
Same read-out and setting: the result for `COc1ccc(-c2cc(=O)c3c(O)cc(O[C@@H]4O[C@H](CO[C@@H]5O[C@@H](C)[C@H](O)[C@@H](O)[C@H]5O)[C@@H](O)[C@H](O)[C@H]4O)cc3o2)cc1O` reads 0.0781% [at 42.5 µM]; that for `Cc1nc2n(c(=O)c1CCN1CCC(c3noc4cc(F)ccc34)CC1)CCC[C@H]2O`, 0.349% [at 19 µM]; that for `C[C@H](N)[C@H](O)c1cccc(O)c1`, 0.0783% [at 42.5 µM].
Regarding `COc1cc(C(=S)N2CCOCC2)cc(OC)c1OC`, the “caspase-3/7 activation” value was -0.811% [at 42.5 µM].
Take `CC(C)C(=O)OCc1cccc(OC(=O)[C@@H]2N3C(=O)[C@@H](NC(=O)Cc4ccccc4)[C@H]3SC2(C)C)c1`: the “caspase-3/7 activation” value was -0.323% [at 42.5 µM].
Take `CCN(CC)CC(=O)Nc1c(C)cccc1C`: the “caspase-3/7 activation” value was 1.48% [at 42.5 µM].
The same measure, in the same setting: the result for `OCCCCC(O)CO` (centres undefined) reads 0.261%.
Same read-out and setting: then `CC(S)C(=O)NCC(=O)O` (centres undefined), with -0.213% [at 42.5 µM]; and `Cc1cccc(C)c1OCC(C)N` (centres undefined), with -0.007% [at 42.5 µM]; and `CC/C=C\CC1=C(C)CCC1=O`, with -2.09%.
The same measure, in the same setting: then `CC(=O)CCCCn1c(=O)c2c(ncn2C)n(C)c1=O`, with -0.679% [at 42.5 µM].
Turning to `C[C@@H](O)[C@H]1C(=O)N2C(C(=O)O)=C(SCCN=CN)C[C@H]12`, the “caspase-3/7 activation” value is -0.142% [at 42.5 µM].
The same measure, in the same setting: the result for `CCN1CCc2nc(N)oc2CC1` reads -0.836% [at 42.5 µM].
Turning to `C[C@H](CCC(=O)O)[C@H]1CC[C@H]2[C@@H]3C(=O)C[C@@H]4CC(=O)CC[C@]4(C)[C@H]3CC(=O)[C@]12C`, the “caspase-3/7 activation” value was 1.7% [at 42.5 µM].
Still for that read-out and setting: then `O=C1c2ccccc2C(=O)C1c1ccccc1`, with -1.73% [at 42.5 µM]; and `Cc1cc2cc3c(C)cc(=O)oc3c(C)c2o1`, with 0.0538% [at 42.5 µM].
As to `CC(=C(CCOC(=O)C(C)C)SSC(CCOC(=O)C(C)C)=C(C)N(C=O)Cc1cnc(C)nc1N)N(C=O)Cc1cnc(C)nc1N`, the “caspase-3/7 activation” value is -1.36% [at 42.5 µM].
The same measure, in the same setting: then `CC1(CO)CN(c2ccccc2)NC1=O` (centres undefined), with -2.17%; and `Nc1ncnc(Nc2ccccc2)n1`, with 0.0492% [at 42.5 µM].
Still for that read-out and setting: the result for `C=C(C)C(=O)OCCN(CC)CC` reads 1.13%.
For `COC(=O)[C@@H]1[C@H]2C[C@H]3c4[nH]c5ccccc5c4CCN3C[C@@H]2CC[C@@H]1O`, the “caspase-3/7 activation” value is 0.422% [at 42.5 µM].
For `C=C(C)C1CCC(C)(O)CC1` (centres undefined), the “caspase-3/7 activation” value was 0.0471%.
With `CO[C@@H]1[C@@H](OC(N)=O)[C@@H](O)[C@H](Oc2ccc3c(O)c(NC(=O)c4ccc(O)c(CC=C(C)C)c4)c(=O)oc3c2C)OC1(C)C`, the “caspase-3/7 activation” value is 0.141% [at 42.5 µM].
Still for that read-out and setting: the result for `CCOc1cc(NC(C)=O)ccc1C(=O)OC` reads 1.64% [at 42.5 µM]; that for `COCCOCCOCCOCCOCCO`, 2.02%.
Turning to `O=C1c2ccccc2C(=O)c2cc(S(=O)(=O)O)ccc21`, the “caspase-3/7 activation” value was -6.11%.
